The list is not random: actives were taken first. Their share in the collection is about 8%.
VP16 counter: inhibits Gal4-VP16 luciferase reporter, ROR gamma counter-screen; actives 3.5% (n = 310,000); AID 2546; Potency, µM (series often up to 53.6 µM), usual class: inhibitors; Drosophila S2 Gal4-VP16 UAS-luciferase, luminescence, 20 h;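 further: Gal4-VP16 expression switched on by copper sulfate through the metallothionein promoter; nearly all actives have a fitted effect of over 50% in size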
TSHR antagonist: antagonists of human thyroid stimulating hormone receptor | P16473 | TSHR-expressing cells, TSH-stimulated cAMP HTRF, 2 h; active compounds read low | activity change, negative = inhibition, % at 11.5 µM | actives 0.2% (n = 330,000);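 active means activity change below a set negative limit, meaning inhibition stronger than a set level, cut at about -70% in these data; inconclusive means activity change between two set negative limits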
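Inhibition of cAMP made by TSHR-expressing cells under TSH stimulation (4nM final, EC80; 2 h, 37 deg C) is quantified with a one-step lysis HTRF kit, anti-cAMP cryptate versus cAMP-d2.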
RORgamma inh: blocks mouse ROR gamma transcriptional activity; Potency, µM (highest dose often 53.6 µM), most hits filed as inhibitors; P51450; actives 5.4% (n = 310,000); AID 2551; Drosophila S2 Gal4-RORgamma UAS-luciferase reporter, 20 h; further: nearly all actives have a fitted effect of over 60% in size
Target sequence (P51450 whole entry, looked up, the tested form may be a part): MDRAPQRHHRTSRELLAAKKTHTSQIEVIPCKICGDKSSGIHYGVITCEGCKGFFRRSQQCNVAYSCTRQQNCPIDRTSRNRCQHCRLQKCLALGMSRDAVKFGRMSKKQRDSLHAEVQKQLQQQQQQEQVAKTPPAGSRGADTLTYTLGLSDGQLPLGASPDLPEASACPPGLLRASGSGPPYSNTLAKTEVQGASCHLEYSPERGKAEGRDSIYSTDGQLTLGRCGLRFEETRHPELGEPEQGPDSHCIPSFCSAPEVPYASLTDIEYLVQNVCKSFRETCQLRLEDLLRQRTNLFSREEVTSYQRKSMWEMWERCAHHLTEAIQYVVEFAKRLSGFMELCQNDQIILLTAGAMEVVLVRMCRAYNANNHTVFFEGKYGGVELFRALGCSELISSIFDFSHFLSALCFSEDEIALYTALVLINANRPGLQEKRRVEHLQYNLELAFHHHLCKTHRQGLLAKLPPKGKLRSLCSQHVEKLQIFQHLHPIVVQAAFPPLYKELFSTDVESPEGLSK
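Using a luciferase readout, inhibitors were identified by reduced reporter activity in Drosophila cells coexpressing a copper-inducible Gal4–ROR gamma fusion and UAS-driven Photinus luciferase, incubated 20 hr after 700 uM copper sulfate.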
ELG1 DNA repair: ELG1-dependent DNA repair inhibition; HEK293T ELG1-luciferase reporter, luminescence, 16 h; DNA damage induced by 5-fluorouridine; Potency, µM (top dose mostly 46.1 µM), hits mostly inhibitors; actives 2.3% (n = 330,000); further: nearly all actives have a fitted effect of over 55% in size
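HEK293T cells expressing luciferase-tagged ELG1 (2,000/well) received 5-Fluorouridine plus compound or DMSO for 16 hr at 37 °C. Luciferase was read by ONE-Glo luminescence after 30 min at room temperature.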
FBPA coupling cs: coupling enzyme interference in Giardia aldolase counter-screen; coupling enzyme system counterscreen, AmpLite Red fluorescence; actives 0.67% (n = 290,000); activity change, negative = inhibition, % at 58.2 µM, hits read low; in the data active means activity change below about -30%
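Coupling enzymes only (glyceraldehyde-3-phosphate) + compound, at 57.5 uM final, 10 min RT; add substrate/coupling/AmpLite Red mix, 20 min RT; fluorescence ex 525/em 598 nm. Actives flag coupling-system interference.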
Hits are given with their value; - = inactive; ? = inconclusive; . = no result given; [ ] = another dose, or the depositor's remark. Unless noted, the call rests on the fitted dose curve; in most records, active means well fitted curve in the direction sought with a large enough effect; inconclusive means small, poorly fitted or top-dose-only effect, or another doubt; inactive means no such curve, though single readings can be large; an effect the other way counts as inactive or inconclusive.

SMILES	VP16 counter	TSHR antagonist	RORgamma inh	ELG1 DNA repair	FBPA coupling cs
Cc1ccn(-c2n[nH]c(C)c2[N+](=O)[O-])n1	-	-	13µM	-	-
CC(CCCC(C)(C)O)NC(=O)c1cc(COc2ccc3ncccc3c2)on1 (stereo unspecified)	5.62µM	-	7.94µM	2.59µM	-
COc1ccc2c(c1)OCC(Cc1ccc(OC)c(O)c1)C2=O (stereo unspecified)	-	.	?	.	-
COCCN(C(=S)Nc1ccc(OC)c(Cl)c1)C1CCN(C(C)C)CC1	-[10 µM]	-	-	-	-
Cc1cc(C)nc(Nc2ncc(O)n2-c2ccc(C)c(C)c2)n1	-	-	-	-	-
CCNC(=O)NC(=O)C(C)OC(=O)CCCSc1nc2ccccc2s1 (stereo unspecified)	4.47µM	-	?	-	-
Cc1nn(-c2ccc(C(=O)O)cc2)c(N)c1-c1ccccc1	?	-	10µM	?	-
O=C(NCCc1ccc(F)cc1)c1ccc(Cl)c(S(=O)(=O)N2CCOCC2)c1	.	-	.	?	.
COc1ccc(C2CC(c3ccccc3)Oc3cc(OC)ccc32)cc1 (stereo unspecified)	-	.	-	.	-
[N-]=[N+]=NC[C@H](Cc1ccccc1)N1CC[C@@H](NC(=O)OCc2ccccc2)CCC1=O	-	-	-	?	-
CN(Cc1ccc(Br)cc1)CC(O)COc1cccc(Br)c1 (stereo unspecified)	?	-	?	-	-
O=C(N/N=C/c1cc(Br)c(Br)o1)c1ccc2c(c1)OCCO2	-	-	-	?	-
CCn1c(-c2ccccn2)nc2cc(S(=O)(=O)N(C)C)ccc21	-	-	-	?	-
COc1ccc(CCC(=O)Nc2nc3ccccc3[nH]2)cc1	-	-	-	?	-
Cc1ccc(S(=O)(=O)N[C@H]2COC(=O)C/C=C\[C@@H](C)[C@H](NS(=O)(=O)c3ccc(C)cc3)COC(=O)[C@H](C)NC(=O)C/C=C\[C@H]2C)cc1	-[10 µM]	.	-[10 µM]	.	-
CC1=NN(C(N)=S)C(=O)C1N=Nc1cccc(C(=O)O)c1 (stereo unspecified)	?	-	11µM	-	-
CCN(CC)c1ccc(C(=O)N/N=C/c2ccccc2OC(F)F)cc1	?	-	2.5µM	?	-
COc1ccccc1-c1cncnc1NCCN1CCOCC1	-	.	-	.	-
S=C1NC[C@H](c2ccccc2)N1CC1CCCCC1	4.47µM	-	1.12µM	-	-
Cc1ccc(N2CCN(C(=S)Nc3ccccc3C)CC2)cc1	?	-	10µM	?	-
C[C@H](NC(=O)[C@@H](N)Cc1ccc(O)cc1)C(=O)NCC(=O)N[C@H]1CSSC[C@@H](C(=O)O)NC(=O)[C@H](CO)NC(=O)[C@H]([C@@H](C)O)NC(=O)[C@H](Cc2ccccc2)NC(=O)[C@H]([C@@H](C)O)NC(=O)[C@H](CCCCN)NC(=O)[C@@H](Cc2c[nH]c3ccccc23)NC(=O)[C@H](Cc2ccccc2)NC(=O)[C@H](Cc2ccccc2)NC(=O)[C@H](CC(N)=O)NC(=O)[C@H](CCCCN)NC1=O	-	.	-	.	-
N#C/C(=C(/O)COC(=O)c1ccc(Cl)c(S(=O)(=O)N2CCOCC2)c1)c1nc2ccccc2[nH]1	7.1µM	-	3.5µM	?	-
CN(c1ccc(C(=O)Nc2ccc(Cl)cn2)cc1)S(=O)(=O)c1ccccc1	?	-	-	?	-
CCN(CC(=O)Nc1c(F)cccc1F)C(=O)c1ccccn1	.	-	.	-	.
CCn1c(SCc2cccc(C)c2)nnc1-c1ccccc1	-	-	-	-	-
SMILES	VP16 counter	TSHR antagonist	RORgamma inh	ELG1 DNA repair	FBPA coupling cs
O=C(N/N=C/c1ccc2c(c1)OCO2)c1ccc(NC(=O)c2ccc(F)cc2)cc1	-	-	10µM	-	-
CCOc1ccc2[nH]c3c(N4CCc5ccccc5C4)ncnc3c2c1	?	-	?	18µM	-
COC(CN(C(=O)CCl)C(C(=O)NC1CCCCC1)c1ccccc1C)OC (stereo unspecified)	-	-	-	23.1µM	-
NS(=O)(=O)c1ccc(N=Nc2c(O)ccc3ccccc23)cc1	-	-	-	-	-
CC(C)(C)/C(O)=C(/C#N)c1nc2ccccc2[nH]1	?	-	11.2µM	23.1µM	-
CC(C)(C)c1ccc(C(=O)NNC(=O)C2CCCCC2)cc1	-	-	-	?	-
O=C(Nc1ccccc1Cl)c1ccc(Cl)cc1Cl	-	-	-	?	-
CSCC[C@H](NC(=O)[C@H](CC(C)C)N(C)C(=O)[C@@H]1CCCN1C(=O)[C@H](Cc1ccccc1)NC(=O)[C@H](Cc1ccccc1)NC(=O)CCC(C)N)C(=O)O (stereo partly specified)	-	.	-	.	-
CN(c1cccc(NC(=O)c2ccc(Cl)c(S(=O)(=O)N3CCOCC3)c2)c1)S(C)(=O)=O	-	-	-	23µM	.
O=[N+]([O-])c1ccc2nc(-[n+]3c(-c4ccccc4)cc(-c4ccccc4)cc3-c3ccccc3)[nH]c2c1	?	-	?	23µM	-
C=CCc1cccc(C2C(C)CCC3C(=O)N4C(CCC(C)C4c4cccc(CC=C)c4)C(=O)N32)c1 (stereo unspecified)	-[10 µM]	.	-[10 µM]	.	-
CCN(CC)CCNC(=O)c1[nH]c2ccc(OCc3ccccc3)cc2c1C	-	-	12.6µM	-	-

High-throughput results deposited in PubChem by National Center for Advancing Translational Sciences (NCATS).
